Reference: PubChem BioAssay (NCATS)
“And” between values parts separate entries of the source, which are not always exact repeats. Equal values may be shown once. Results filed as inconclusive are left out. A number with no mark means an inactive call. The source made the active and inactive calls. The call rests on the fitted dose curve; in most records, active means well fitted inhibition curve with a large enough effect; inconclusive means small, poorly fitted or top-dose-only effect; inactive means flat fitted curve, though single readings scatter.

The compounds below were run on TAB165 (assay: qHTS profiling for inhibitors of Plasmodium falciparum proliferation (AID 504749)). Details: P. falciparum in erythrocytes, SYBR Green DNA, 72 h; series mostly up to 28.7 µM.
Method in brief: (§1)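 Parasite proliferation within erythrocytes, 72 h exposure. Endpoint: SYBR Green I fluorescence after overnight lysis at room temperature. Controls: 0.29 uM artemisinin, DMSO.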
Further: nearly all actives have a fitted effect of over 60% in size.
Potency means the concentration at half of the fitted maximal effect.

Compound | Potency
CCCCN1CCCC[C@H]1C(=O)Nc1c(C)cccc1C | inactive
C[C@@H]1CN(c2c(F)c(F)c3c(=O)c(C(=O)O)cn(C4CC4)c3c2F)C[C@H](C)N1 | inactive
Cc1cc(N)c2ccccc2[n+]1CCCCCCCCCC[n+]1c(C)cc(N)c2ccccc21 | 0.1 µM (active)
O=C(O)[C@@H]1CSCN1 | inactive
Nc1ccc(S(=O)(=O)Nc2nccs2)cc1 | inactive

These compounds were tested on W2 in the same assay as above. Details: P. falciparum in erythrocytes, SYBR Green DNA, 72 h; series mostly up to 28.7 µM.
Method in brief: as §1

Compound | Potency
CCCCN1CCCC[C@H]1C(=O)Nc1c(C)cccc1C | 6.75 µM (active)
C[C@@H]1CN(c2c(F)c(F)c3c(=O)c(C(=O)O)cn(C4CC4)c3c2F)C[C@H](C)N1 | inactive
Cc1cc(N)c2ccccc2[n+]1CCCCCCCCCC[n+]1c(C)cc(N)c2ccccc21 | 0.102 µM (active)
Nc1ccc(S(=O)(=O)Nc2nccs2)cc1 | inactive

What follows are compounds tested on CRL-7250 (assay: Cytotoxic Profiling of Annotated Libraries Using Quantitative High-Throughput Screening (AID 1296008; on max response: on the % scale 0 is the no-effect control and ±100 the full control effect)). Details: Five cell lines viability, CellTiter-Glo ATP luminescence, 48-72 h; max response: hits give low values.
Method in brief: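 Compounds were pin-transferred onto cells and incubated 48 or 72 hr at 37 degree Celsius, 95% humidity. CellTiter-Glo was added, plates sat 10 min at room temperature, then ATP-coupled luminescence was imaged as the viability read-out.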

Compound | max response | outcome | Potency
N[C@H](C(=O)O)c1ccc(O)cc1 | 3.21% |  | 
N[C@@H](CSSC[C@H](N)C(=O)O)C(=O)O |  | inactive | 
CCCCN1CCCC[C@H]1C(=O)Nc1c(C)cccc1C | 2.72% and -2.26% |  | 
C[C@@H]1CN(c2c(F)c(F)c3c(=O)c(C(=O)O)cn(C4CC4)c3c2F)C[C@H](C)N1 | -3.49% and -4.42% |  | 
CC/C=C(\C(=O)N[C@@H]1C(=O)N2C(C(=O)OCOC(=O)C(C)(C)C)=C(COC(N)=O)CS[C@H]12)c1csc(N)n1 | -3.67% |  | 
OCC(CO)N[C@H]1C[C@](O)(CO)[C@@H](O)[C@H](O)[C@H]1O | -4.94% |  | 
Cc1ncc([N+](=O)[O-])n1CC(O)CCl (stereo not given) | 0.168% |  | 
C/C(=C(\CCOP(=O)(O)O)SC(=O)c1ccccc1)N(C=O)Cc1cnc(C)nc1N | -3.12% |  | 
CC(C)C(=O)c1c(C(C)C)nn2ccccc12 | -8.07% |  | 
O=C(O)[C@H](O)c1ccccc1 | -7.55% |  | 
C[C@H](NC(CCc1ccccc1)C(=O)O)C(=O)N1CCC[C@H]1C(=O)O (stereo not given in full) |  | inactive | 
Cc1cc(N)c2ccccc2[n+]1CCCCCCCCCC[n+]1c(C)cc(N)c2ccccc21 |  |  | 14.6 µM (active)
COc1ccc2cc1Oc1cc3c(cc1OC)CC[N+](C)(C)[C@H]3Cc1ccc(cc1)Oc1c(OC)c(OC)cc3c1[C@@H](C2)[N+](C)(C)CC3 |  | inactive | 
c1ccc2c(CC3=NCCN3)cccc2c1 | -1.39% |  | 
CN(C)CCCN1c2ccccc2CCc2ccccc21 | 0.991% |  | 
CC1=C(CC(=O)O)c2cc(F)ccc2/C1=C\c1ccc(S(C)(=O)=O)cc1 | -16.5% |  | 

Compound | max response | outcome | Potency
O=C(O)Cc1sc(-c2ccccc2)nc1-c1ccc(Cl)cc1 | 3.43% |  | 
C[C@H]1O[C@H](O[C@H]2[C@H](O)[C@@H](O)[C@@H](O[C@H]3[C@H](O)[C@@H](O)[C@H](O)O[C@@H]3CO)O[C@@H]2CO)[C@H](O)[C@@H](O)[C@@H]1N[C@H]1C=C(CO)[C@@H](O)[C@H](O)[C@H]1O |  | inactive | 
C[C@]12CC[C@@H]3c4ccc(O)cc4CC[C@H]3[C@@H]1CCC2=O |  | inactive | 
CN(C)CC[C@@H](c1ccc(Cl)cc1)c1ccccn1 | 4.72% |  | 
Nc1cc(=O)[nH]c(N)n1 |  | inactive | 
CO/N=C(\C(=O)N[C@@H]1C(=O)N2C(C(=O)O)=C(CSc3nc(=O)c(O)nn3C)CS[C@H]12)c1csc(N)n1 | 1.86% |  | 
CCN(CC)CCOC(=O)C1(C2CCCCC2)CCCCC1 |  | inactive | 
CC(C)(O)c1ccccc1CC[C@@H](SCC1(CC(=O)O)CC1)c1cccc(/C=C/c2ccc3ccc(Cl)cc3n2)c1 | -23.3% |  | 
CC1=C(C/C=C(\C)CCC[C@H](C)CCC[C@H](C)CCCC(C)C)C(=O)c2ccccc2C1=O | 1.2% |  | 
C[C@@H]1CC[C@@]2(OC1)O[C@H]1C[C@H]3[C@@H]4CC[C@H]5C[C@@H](O)CC[C@]5(C)[C@H]4CC(=O)[C@]3(C)[C@H]1[C@@H]2C |  | inactive | 
C[C@@H](O)[C@H](N)C(=O)O | -2.34% |  | 
Cn1cc[nH]c1=S | 4.5% |  | 
O=C(O)[C@@H]1CSCN1 | -15.8% |  | 
C=CCn1c(=O)n([C@@H]2O[C@H](CO)[C@@H](O)[C@H]2O)c2nc(N)[nH]c(=O)c21 | -6.63% |  | 
CC1(C)S[C@@H]2[C@H](NC(=O)Cc3ccccc3)C(=O)N2[C@H]1C(=O)O (tested in a mixture with another compound) |  | inactive | 
